TGFb inhibitor: TGF-b pathway inhibition; AID 588855; actives 1.2% (n = 410,000); HepG2 CAGA-GFP TGF-b/SMAD3 reporter, GFP fluorescence, 18 h; TGF-beta stimulated, 500 pg/mL final; Potency, µM (doses to about 46.1 µM), without a hit: at the highest dose activity, negative = inhibition, hits mostly inhibitors; note: % is set by controls: 0 for no effect and ±100 for the full control effect; nearly all actives have a fitted effect of over 65% in size
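Per well, imaged GFP fluorescence of HEPG2 CAGA-GFP cells gives the signal; cells get compound, then TGF-beta (500 pg/mL final), 18 h at 37 degrees C; %Activity versus -TGF-beta and +DMSO controls.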
TDP1 cell CPT: growth inhibition of DT40 Tdp1-/-;hTDP1 cells with camptothecin (screen for TDP1 inhibitors). actives 12% (n = 420,000). chicken DT40 Tdp1-/-;hTDP1 cells + 20 nM CPT, ATP luminescence, 48 h. Potency, µM (highest dose often 46.2 µM), for the others: top-dose activity change, negative = growth inhibition, usual class: inhibitors; note: % is set by controls: 0 for no effect and ±100 for the full control effect; nearly all actives have a fitted effect of over 55% in size
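Chicken DT40 Tdp1-/- cells stably complemented with human TDP1 were seeded at 400 cells/well in medium containing 20 nM camptothecin, exposed to pin-transferred compounds, and grown at 37 °C for at least 48 hr. Viability was read as ATP luminescence.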
HepG2 viability: counter-screen for TGF-b inhibitors: cytotoxicity in HepG2 cells; HepG2 CAGA-GFP viability, ATP luminescence, 18 h; Potency, µM (doses to about 46.1 µM), for inactives: top-dose activity change, negative = cytotoxicity, most hits filed as cytotoxic; actives 0.76% (n = 410,000); AID 588856
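CellTiter-Glo luminescence gave cytotoxicity after 18 hours at 37 degrees C. The cells were HepG2 CAGA-GFP in 1% FBS DMEM, stimulated with 500 pg/mL TGF-beta after compound addition. %Activity was normalised to no-cell wells (complete cell-killing) and DMSO (no toxicity), and curves were fitted and classified.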
ATXN viability: cell viability loss in ATXN counter-screen. Potency, µM (top dose mostly 56.7 µM), hits mostly cytotoxic. S2 cells (HEK-293 line with an ATXN2-luciferase reporter) viability, CellTiter-Fluor protease fluorescence, 24 h. actives 0.49% (n = 400,000). AID 651635; note: nearly all actives have a fitted effect of over 40% in size
ATXN2 expr inh: inhibitors of ATXN2 expression; AID 1745845; Potency, µM (top dose mostly 57 µM), inactives show at the top dose activity change, negative = inhibition, hits mostly inhibitors; actives 0.72% (n = 360,000); HEK-293 ATXN2-luciferase reporter, luminescence, 24 h; note: % is set by controls: 0 for no effect and ±100 for the full control effect; nearly all actives have a fitted effect of over 55% in size
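ATXN2-luciferase reporter cells (luciferase flanked by upstream and downstream ATXN2 gene portions) were treated 24 h at 37 °C with compounds at up to 57 uM. SteadyGlo luminescence gave expression; GF-AFC fluorescence gave viability.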
DT40 TDP1 no CPT: qHTS for Inhibitors of human tyrosyl-DNA phosphodiesterase 1 (TDP1): qHTS in cells in absence of CPT. DT40 Tdp1-/- hTDP1 cells, no CPT, ATP luminescence, 48 h. Potency, µM (series often up to 46.2 µM), without a hit: top-dose activity change, negative = growth inhibition, hits mostly inhibitors. actives 15% (n = 420,000); note: % is set by controls: 0 for no effect and ±100 for the full control effect; nearly all actives have a fitted effect of over 55% in size
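Compound effects on proliferation are scored in DT40 Tdp1-/-;hTDP1 cells in the absence of CPT. ATP levels (CellTiter-Glo luminescence) are recorded after a ≥48 hr, 37 °C incubation.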
* marks the source's active call; other numbers are inactive results; i = inactive; ? = inconclusive; nt = no result shown; [ ] = dose if it differs, or a comment. This is a sample that favours compounds with a hit; in the whole collection about 17% have one here. Calls come from the whole dose curve; as a rule, active = well fitted curve in the direction sought with a large enough effect; inconclusive = small, poorly fitted or top-dose-only effect, or another doubt; inactive = no such curve, though single readings can be large; an effect the other way counts as inactive or inconclusive. Potency is the fitted concentration of half-maximal effect.

SMILES	TGFb inhibitor	TDP1 cell CPT	HepG2 viability	ATXN viability	ATXN2 expr inh	DT40 TDP1 no CPT
COc1ccccc1N(C)S(=O)(=O)c1ccc(C(=O)NC2=NCCS2)cc1	0.0%	?	-2.7%	i	31.4%	?
CC1CCN(c2nc3c(c(=O)[nH]c(=O)n3C)n2CC(C)CSc2nnnn2-c2ccccc2)CC1 (configuration not stated)	-19.7%	16.4µM*	-47.2%	i	-4.5%	?
COc1cccc(NC(=O)c2oc3ccccc3c2NC(=O)C2CCCCC2)c1	1.1%	?	-6.3%	i	-1.8%	16.4µM*
O=C(c1cc(-c2ccccc2)on1)N1CCOc2ccc(CN3CCOCC3)cc2C1	nt	14.5%[9.04 µM]	nt	?	nt	?
Cc1ccc(S(=O)(=O)c2cccc(S(=O)(=O)N3CCCC3)c2)cc1S(=O)(=O)N1CCCC1	-13.4%	20.6µM*	-16.4%	i	-17.1%	18.4µM*
Nc1cc(S(=O)(=O)Nc2cc(Cl)ccc2Cl)ccc1N1CCOCC1	-1.1%	?	-26.6%	i	-27.5%	?
O=C(Nc1cc(S(=O)(=O)N2CCOCC2)ccc1N1CCOCC1)c1cc2c(s1)CCC2	-24.7%	-0.8%	-16.3%	i	-10.0%	23.1µM*
COc1ccc(C(=O)NCCc2nnc3ccc(SCC(=O)NCc4ccc(F)cc4)nn23)cc1	-0.3%	-20.4%	0.4%	i	1.8%	-2.0%
CCOc1ccc(C2=CS/C(=C(\C#N)c3nnc4n3CCCCC4)N2CC)cc1	6.3%	?	-35.2%	?	?	23.1µM*
CCOC(=O)c1[nH]c2ccccc2c1NC(=S)Nc1cccc(C)c1C	-5.3%	?	-36.6%	i	27.6%	?
CCC(O)c1cc2c(cc1NC(=O)c1ccccc1F)OCCO2 (configuration not stated)	-1.3%	-13.8%	-3.2%	i	1.1%	?
COc1ccc(N2CCN(C(=O)c3ccncc3)CC2)cc1	12.8%	-23.7%	6.3%	i	0.5%	-19.9%
CN(C)CCCN(Cc1ccccc1)C(=S)Nc1ccc(SC(F)F)cc1	?	18.4µM*	-37.3%	?	-24.9%	23.1µM*
CSCc1cc(N2CCCC2)nc(-c2ccccc2)n1	-0.7%	8.0%	-3.6%	i	-4.6%	?
CCc1ccccc1C1=CC(=O)C[C@H](c2ccc(OC)cc2)C1	-1.7%	1.1%	-8.9%	i	-0.3%	-2.6%
O=C(Cc1cccc(C(F)(F)F)c1)Nc1ccccc1	3.0%	?	-16.2%	i	-13.0%	?
COc1ccc([C@H]2CC(=O)C=C(c3cccc4c3Oc3ccccc3S4)C2)cc1OC	-13.2%	16.4µM*	-19.2%	?	-28.6%	13µM*
C[C@H]1CN([C@@H](C)CO)S(=O)(=O)c2ccc(Br)cc2O[C@@H]1CN(C)Cc1cccc(F)c1	17.8µM*	16.4µM*	12.6µM*	nt	-74.8%	16.4µM*
COc1ccccc1-c1noc(CCC(=O)Nc2cc(C(F)(F)F)ccc2Cl)n1	-0.1%	-20.7%	-9.8%	i	-17.2%	?
CCCCn1c(SCC(=O)Nc2cccc(OC)c2)nc2c(sc3ccccc32)c1=O	-24.3%	-8.0%	-18.5%	i	10.5%	-18.6%
O=C(COC(=O)c1ccccc1Cc1ccccc1)NC1CCS(=O)(=O)C1 (configuration not stated)	0.0%	1.2%	-28.5%	i	-3.7%	-1.3%
COc1c(Cl)cnn(-c2ccc(C)cc2)c1=O	-3.2%	?	8.0%	i	1.5%	16.4µM*
Oc1ccccc1C1CC(c2cccs2)=NC(c2cccc(Br)c2)N1 (configuration not stated)	20µM*	14.6µM*	-60.8%	i	50.7%	20.6µM*
COc1ccc(Cl)cc1C(=O)Nc1ccc2nc(Nc3cccc(Cl)c3)cc(C)c2c1	-3.2%	20.6µM*	-28.0%	nt	-13.6%	11.6µM*
Cn1nnnc1SCC(=O)Nc1cc(S(=O)(=O)N2CCCCC2)ccc1Cl	-3.9%	18.4µM*	-20.6%	i	-21.4%	23.1µM*
SMILES	TGFb inhibitor	TDP1 cell CPT	HepG2 viability	ATXN viability	ATXN2 expr inh	DT40 TDP1 no CPT
CCc1noc(C)c1C(=O)N1CCC(CCC(=O)Nc2cccc(OC)c2)CC1	13.7%	9.2µM*	1.1%	i	-14.4%	8.2µM*
Cn1c(-c2ccc(F)cc2)cnc1NCc1cccc([N+](=O)[O-])c1	20.0%	?	21.8%	i	-42.2%	?
CCn1cc(CN2CCC(C(=O)Nc3ccc(Oc4ccccc4)nc3)CC2)cn1	?	-67.5%	-24.5%	i	-6.9%	20.6µM*
CCc1cccc(C)c1NC(=O)c1cc(S(=O)(=O)N2CCN(c3ccccc3)CC2)ccc1F	-5.4%	16.4µM*	3.4%	i	-0.6%	9.2µM*
CSc1ccc(CCNC(=O)CN2C(=O)c3cccnc3Oc3ccc(Cl)cc32)cc1	0.0%	?	-19.4%	nt	nt	?
CNC(=O)c1nnsc1S(=O)(=O)c1ccc(Cl)cc1	11.2µM*	0.731µM*	17.8µM*	?	?	1.46µM*
Cc1ccc(SCC(=O)Nc2ccc3oc(-c4cccc(Cl)c4)nc3c2)cc1	-1.0%	?	-17.0%	i	16.9%	20.6µM*
NC(=O)C1CCN(CC(=O)Nc2ccccc2C(=O)NC2CC2)CC1	0.2%	20.8%	12.2%	i	10.1%	12.9%
CCc1ccccc1NC(=O)Cn1nnc2sc3c(c2c1=O)CCC(C(C)(C)C)C3 (configuration not stated)	11.2%	16.4µM*	-5.1%	i	-11.9%	14.6µM*
CCN(C(=O)CN1C(=O)S/C(=C\c2cccc(OC)c2)C1=O)C1CCS(=O)(=O)C1 (configuration not stated)	17.0%	?	-1.3%	i	5.0%	7.6%
